40 compounds from PubChem BioAssay (NCATS) can be followed below.

Inconclusive results are not listed. Where a call stands in place of a potency, no number is given. Calls of active or inactive are those of the source. Calls come from the whole dose curve; as a rule, active = well fitted inhibition curve with a large enough effect; inconclusive = small, poorly fitted or top-dose-only effect; inactive = flat fitted curve, though single readings scatter. Where a SMILES comes first, the peptide text is derived from it.
Potency is the fitted concentration of half-maximal effect.

Chain of Glutathione peroxidase 1 (Homo sapiens) (P07203 whole entry, looked up): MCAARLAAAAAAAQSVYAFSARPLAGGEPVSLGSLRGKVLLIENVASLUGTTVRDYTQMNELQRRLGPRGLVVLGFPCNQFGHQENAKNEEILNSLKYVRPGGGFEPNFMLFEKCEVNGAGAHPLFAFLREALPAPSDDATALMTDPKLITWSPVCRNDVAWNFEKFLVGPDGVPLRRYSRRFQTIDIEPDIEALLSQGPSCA

This test has as its target Glutathione peroxidase 1 (Homo sapiens) (UniProt P07203). Put plainly: Primary qHTS Assay for Inhibitors of Recombinant Selenoprotein Glutathione Peroxidase 1 (GPX1) (AID 1845191). Note: nearly all actives have a fitted effect of over 65% in size. As to conditions: recombinant GPX1, GR-coupled NADPH fluorescence, 15 min; series mostly up to 48.8 µM. The text has this: Assay Provider: Elias S.J. Arner MD PhD.
Department of Medical Biochemistry and Biophysics
Karolinska Institutet, Solna, Stockholm, Sweden
Selenoprotein glutathione peroxidases (GPX), like the ubiquitously expressed GPX1 and the ferroptosis modulator GPX4, enact their antioxidant activities by reducing hydroperoxides using glutathione. […] GPX1 and GPX4 inhibitors have thus shown promise as anti-cancer agents. Existing inhibitors are often promiscuous, or modulate GPX activity only indirectly, so novel direct inhibitors identified through screening against GPX1 and GPX4 could be valuable. Here, we developed optimized glutathione reductase (GR)-coupled GPX assays for the biochemical high-throughput screen (HTS) of almost 12,000 compounds with known mechanisms of action. Initial hits were triaged using a GR counter-screen, assessed for isoform specificity using a separate GPX2 assay, and were assessed for general selenocysteine-targeting activity using a thioredoxin reductase (TXNRD1) assay. With this suite of assays, we identified novel GPX1/GPX2- and GPX4-specific inhibitors and can here present a validated pipeline for future discovery research for selenoprotein-targeting agents.
SEQUENCE No. (e.g., 1, 2, 3, etc.); […] (e.g., Cells, Incubation, Reagent, etc.); VALUE; DESCRIPTION.
1; Reagent 1; 3 uL; GPx1 enzyme or no enzyme control in 1536-well, black, solid Greiner assay plate.
2; Compound; 25 nL; Kalypsis pin tool (Wako USA) equipped with a 1536-well pin head.
3; Incubation; 30 min; room temperature.
4; Reagent 2; 1 uL; 10 nM GPX1, 1 mM GSH, 0.5 mM CHP, 0.5 mM NADPH, 100 nM GR, 0.01% BSA substrate
5; Detection; Fluorescence; ViewLux microplate reader, excitation 340 nm and emission 450 nm.
6; Incubation; 15 min; room temperature.
7; Detection; Fluorescence; ViewLux microplate reader, excitation 340 nm and emission 450 nm.
NOTES (numbers refer to Sequence numbers above)
1. 3 uL of 16.66 nM GPX1 and 0.016% BSA in assay buffer (50 mM Tris-HCl, 2 mM EDTA (pH 7.5), 150 mM NaCl) was added to columns 3-48 of 1536-well assay plates using a BioRAPTR Flying Reagent Dispenser (Let's Go Robotics (LGR), Carlsbad, CA). A no-enzyme control (0.01% BSA in TES assay buffer) was added to columns 1-2.
2. 25 nL of test compounds and DMSO controls were added to each well with a pin tool (Kalypsys).
3. The assay plates were incubated for 30 minutes at room temperature.
4. 1 uL of master mix (500 nM glutathione reductase (GR), 5 mM reduced glutathione (GSH), 2.5 mM NADPH in assay buffer) was added. 1 uL of cumene hydroperoxide (CHP) ([2.5 mM] in 50% EtOH) was then added within 5 minutes to initiate the reaction. Final concentrations were: 10 nM GPX1, 1 mM GSH, 0.5 mM CHP, 0.5 mM NADPH, 100 nM GR, 0.01% BSA.
5. Initial fluorescence readout (t=0) at 340/450 nm was measured using a ViewLux multimodal detector (PerkinElmer, Waltham, MA).
7. Endpoint fluorescence readout (t=15) at 340/450 nm was measured 15 min after room temperature incubation.
On the technique in general: In qHTS, concentration-response curves come from the screen itself.
With `C/C=C(/C)C(=O)O[C@H]1C(C)=CC23C(=O)C(C=C(CO)[C@@H](O)[C@]12O)[C@H]1[C@@H](C[C@H]3C)C1(C)C` (stereo not given in full), the Potency entry was “inactive”.

`NC(=O)/C(=C/n1cnc(-c2cc(C(F)(F)F)cc(C(F)(F)F)c2)n1)c1cncnc1`: the Potency result was “inactive”.

Consider `C[C@@H]1[C@H](O)[C@@H](C)/C=C/C=C/C=C/C=C/C=C/C=C/C=C/[C@H](O[C@@H]2O[C@H](C)[C@@H](O)[C@H](N)[C@@H]2O)C[C@@H]2O[C@](O)(C[C@@H](O)C[C@@H](O)[C@H](O)CC[C@@H](O)C[C@@H](O)CC(=O)O[C@H]1C)C[C@H](O)[C@H]2C(=O)O`, for which the Potency result was “inactive”.

On to `COc1cccc2c1C(=O)c1c(O)c3c(c(O)c1C2=O)C[C@@](O)(/C(CO)=N/NC(=O)CCCCCN1C(=O)C=CC1=O)C[C@@H]3O[C@H]1C[C@H](N)[C@H](O)[C@H](C)O1`, for which the Potency entry was “inactive”.

Consider `O=C(Nc1cnn2ccc(N3CCC[C@@H]3c3cc(F)ccc3F)nc12)N1CC[C@H](O)C1`, for which the Potency result was “inactive”.

Turning to `CC[C@H]1OC(=O)[C@H](C)C(=O)[C@H](C)[C@@H](O[C@H]2O[C@H](C)C[C@H](N(C)C)[C@H]2O)[C@](C)(OC)C[C@@H](C)C(=O)[C@H](C)[C@H]2N(CCCCn3cnc(-c4cccnc4)c3)C(=O)O[C@]12C`, the Potency entry was “inactive”.

For the compound `CC[C@@H](Oc1cccc(CN(CCCOc2ccc(OC)cc2)c2nc3ccccc3o2)c1)C(=O)O`, the Potency entry was “inactive”.

In the case of `CC(=O)N1c2ccc(-c3ccc(C(=O)O)cc3)cc2[C@H](Nc2ccc(Cl)cc2)C[C@@H]1C`, the Potency entry is “inactive”.

Turning to `C[C@H]1[C@H](C)CC[C@]2(C(=O)O)CC[C@]3(C)C(=CC[C@@H]4[C@@]5(C)CC[C@H](O)C(C)(C)[C@@H]5CC[C@]43C)[C@H]12`, the Potency result was “inactive”.

Turning to `Cc1ccc(S(=O)(=O)Nc2cc(-c3ccc(C#N)s3)ccc2C)cc1`, the Potency result was “inactive”.

Consider `Cc1cc(C)c2c(c1)[C@@H](N(Cc1cc(C(F)(F)F)cc(C(F)(F)F)c1)c1nnn(C)n1)CCCN2CC1CCC(C(=O)O)CC1` (stereo not given in full), for which the Potency entry is “inactive”.

As for `O=C(/C=C\n1cnc(-c2cc(C(F)(F)F)cc(C(F)(F)F)c2)n1)NNc1ccccn1`, the Potency entry is “inactive”.

On to `C=CC(=O)N1C[C@H](Nc2ncnc3[nH]ccc23)CC[C@@H]1C`, for which the Potency entry is “inactive”.

With `CC(C)n1ncnc1-c1cn2c(n1)-c1ccc(O[C@@H](C)C(N)=O)cc1OCC2`, the Potency result was “inactive”.

For the compound `O=C(O)CC(C(=O)O)n1c(O)c(C2=c3cc(Br)ccc3=NC2=O)sc1=S` (stereo not given), the Potency is 5.15 µM (active).

As for `CCC(=O)N1CCOc2c(cc(-c3cc(OC)cc(OC)c3)cc2C(=O)N[C@H]2CCCN(C)C2)C1`, the Potency entry was “inactive”.

As to `CN(CCOc1ccc(C[C@H](Nc2ccccc2C(=O)c2ccccc2)C(=O)O)cc1)c1ccccn1`, the Potency entry is “inactive”.

Regarding `O=C(NO)c1cnc(NC2(c3cccc(F)c3)CCCCC2)nc1`, the Potency entry is “inactive”.

`CCc1cnn2c(NCc3ccc[n+]([O-])c3)cc(N3CCCC[C@H]3CCO)nc12`: the Potency entry is “inactive”.

For `O=c1oc2c(C3OCCCO3)c(O)ccc2c2c1CNCC2`, the Potency entry is “inactive”.

Consider `C[C@@H]1C[C@H](N)C[C@H](c2ccncc2NC(=O)c2ccc(F)c(-c3c(F)cccc3F)n2)C1`, for which the Potency result is “inactive”.

`C=CCN1C[C@H](C(=O)N(CCCN(C)C)C(=O)NCC)CC2c3cccc4[nH]cc(c34)C[C@H]21` (stereo not given in full): the Potency result is “inactive”.

As to `CC1(C(=O)O)CCC2(C)CCC3(C)C(=CC(=O)C4C5(C)CCC(OC6OC(C(=O)O)C(O)C(O)C6OC6OC(C(=O)O)C(O)C(O)C6O)C(C)(C)C5CCC43C)C2C1` (stereo not given), the Potency entry was “inactive”.

Turning to `COC(=O)[C@H]1[C@@H](O)[C@@]2(O)c3c(OC)cc(O[C@@H]4O[C@@H]([C@@H](O)CO)CO[C@H]4OC)cc3O[C@@]2(c2ccc(OC)cc2)[C@@H]1c1ccccc1`, the Potency result is “inactive”.

For `Cc1cc(C)cc(Oc2ccc(CNC(=O)[C@H](C)N)cc2C)c1`, the Potency result is “inactive”.

For the compound `C[C@H]1CNCCCN1S(=O)(=O)c1cccc2cncc(F)c12`, the Potency entry is “inactive”.

For `CCCNC(=O)c1cn2ncnc(Nc3cc(C(=O)NC4CC4)ccc3C)c2c1C`, the Potency result was “inactive”.

With `Nc1nc(F)nc2c1ncn2[C@@H]1O[C@H](COP(=O)(O)O)[C@@H](O)[C@@H]1O`, the Potency entry was “inactive”.

Take `CC(C)n1cc(-c2ccc3c(c2)N(C)CC3)c2c(NS(=O)(=O)c3ccn(C)n3)ccnc21`: the Potency result was “inactive”.

Take `COc1cc2c3c(n(CCCNCCO)c(=O)c2cc1OC)-c1cc2c(cc1C3=O)OCO2`: the Potency result was “inactive”.

Regarding `CC(C)Oc1ccc(-c2nn([C@@H](C)c3oc4ccc(F)cc4c(=O)c3-c3cccc(F)c3)c3ncnc(N)c23)cc1F`, the Potency entry was “inactive”.

On to Ac-PHSCN-NH2, for which the Potency result is “inactive”.

On to `Cc1ccc(-c2nc(N)nc3c2nnn3Cc2cccc(CO[C@H]3CCOC3)n2)o1`, for which the Potency entry is “inactive”.

In the case of `N[C@@H](CCC(=O)O)C(=O)N[C@@H](Cc1c[nH]c2ccccc12)C(=O)O` (H-Glu-Trp-OH), the Potency entry was “inactive”.

Take `C=C1C[C@@H]2CC[C@@]34C[C@H]5O[C@H]6[C@@H](O3)[C@H]3O[C@H](CC[C@@H]3O[C@H]6[C@H]5O4)CC(=O)C[C@@H]3[C@@H](OC)[C@@H](C[C@H](O)CN)O[C@H]3C[C@H]3O[C@@H](CC[C@@H]1O2)C[C@@H](C)C3=C`: the Potency entry was “inactive”.

Turning to `CC(C)Oc1ccc(-c2nc(-c3cccc4c3CC[C@@H]4NCCO)no2)cc1C#N`, the Potency entry was “inactive”.

On to `COc1ccc(Cl)cc1-c1cc(=O)[nH]c(=S)n1CC(N)=O`, for which the Potency entry is “inactive”.

In the case of `CC(C)c1c(-c2ccccc2)nc2c(C#N)c[nH]n2c1=O`, the Potency entry is “inactive”.

Regarding `N#C/C(=C1/Nc2ccccc2S1)c1ccnc(OCc2ccc(CN3CCOCC3)cc2)n1`, the Potency result is “inactive”.

As for `Cc1cc(C)c(S(=O)(=O)N(CCc2cccc(Br)c2)Cc2ccc(-c3cccc(S(C)(=O)=O)c3)cc2)c(C)c1`, the Potency result was “inactive”.
